Experiment in all cases: NCI-60 one-dose screen, 48 h (100 = growth as untreated, 0 = no growth, -100 = all killed)
Assay [1] has as its system HCT-15 colon. To be noted: 10 µM unless noted.
Assay [2] has as its system HT29 colon. The note with it: 10 µM unless noted.
Assay [3] deals with SNB-75 CNS. To be noted: 10 µM unless noted.
Assay [4] relates to SNB-19 CNS. The note with it: 10 µM unless noted.
In assay [5] the test system is U251 CNS. To be noted: 10 µM unless noted.
For assay [6], the system named is PC-3 prostate. To be noted: 10 µM unless noted.
The test system of assay [7] is SK-MEL-5 melanoma. The note with it: 10 µM unless noted.
Assay [8] concerns UACC-62 melanoma. The note with it: 10 µM unless noted.
The subject of assay [9] is LOX IMVI melanoma. The note with it: 10 µM.
For assay [10], the system named is SK-MEL-28 melanoma. To be noted: 10 µM unless noted.
Assay [11] relates to SK-MEL-2 melanoma. The note with it: 10 µM unless noted.
Assay [12] deals with EKVX NSCLC. The note with it: 10 µM unless noted.
Assay [13] deals with SN12C renal. To be noted: 10 µM unless noted.
In assay [14] the test system is UO-31 renal. The note with it: 10 µM unless noted.
Assay [15] concerns TK-10 renal. The note with it: 10 µM unless noted.
In assay [16] the test system is ACHN renal. To be noted: 10 µM unless noted.
Assay [17] concerns CAKI-1 renal. The note with it: 10 µM unless noted.
Assay [18] deals with A498 renal. The note with it: 10 µM unless noted.
Assay [19] deals with CCRF-CEM leukemia. To be noted: 10 µM unless noted.
For assay [20], the system named is MOLT-4 leukemia. To be noted: 10 µM unless noted.

SMILES strings stand for the structures. This is part of a sample that, as a whole, favours compounds with a hit. Of some 83,000 tested, about 20% had one in any assay.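 In brief: 96-well plates, 48 h treatment, single concentration, percent growth endpoint.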 A number with no mark means an inactive call. Calls of active or inactive are those of the source. Rule for the calls: active = growth percent below 10; inactive = the rest.

Consider `O=C(c1ccccc1)c1ccc(-c2ccc(O)cc2)cc1`, for which the growth in assay [1] is 57%; in assay [2], 120%; in [3] it was 43.5%; in [4] it was 59.7%; in [5] it was 37.3%; in [6], 76.8%. The growth was 23.6% in assay [7]; 48.5% in [8]; 73.4% in assay [9]; 75.1% in [10]; 59.1% in assay [11]; 64.5% in assay [12]. The growth in assay [13] was 83.2%; in assay [14], 45.2%; in [15] it was 68.7%; in [16] it was 50.4%; in [17] it was 103%; in assay [18] it was 65.1%. Besides, the growth was 60.7% in assay [19] and 120% in [20].
Regarding `CCN(CC)CCCC(C)NC(=S)N/N=C(\C)c1ccccn1` (stereo unspecified), the growth was 32.7% in assay [1]; 35.8% in assay [2]; 61.9% in assay [3]; 45.7% in assay [4]; 37.2% in [5]; 41.1% in [6]. In addition, the growth in [7] is 37.8%; in assay [8], 22.3%; in assay [9], 39.3%; in assay [10] it was 67.5%; in assay [11], 83.6%; in [12], 47.7%. Moreover, the growth in assay [13] was 35.9%; in assay [14], 14.8%; in [15], 48.4%; in assay [16] it was 31.4%; in assay [17], 20.1%; in assay [18] it was 72.1%. The growth in [19] is 29.8%; in assay [20], 9.05% (active).
`OCC(O)COc1ccc(Cl)cc1Cl` (stereo unspecified): the growth in assay [1] is 105%; in assay [2], 93.9%; in [3], 85.8%; in assay [4], 93.3%; in [5], 89.3%; in [6] it was 97.3%. Further, the growth in [7] was 109%; in assay [8] it was 96.6%; in assay [9] it was 111%; in [10], 96.5%; in assay [11] it was 97.4%; in [12], 96.5%. Besides, the growth in assay [13] is 95%; in assay [14] it was 89.4%; in [15], 101%; in assay [16] it was 93.2%; in assay [17] it was 96%; in assay [18] it was 99%. Further, the growth in assay [19] is 119%; in assay [20] it was 99.2%.
In the case of `CC(=O)CSc1ncnc2nc[nH]c12`, the growth was 96.1% in assay [1]; 104% in [2]; 89.3% in assay [3]; 99.7% in [4]; 101% in [5]; 92.5% in assay [6]. The growth is 95.8% in assay [7]; 74.6% in [8]; 42.2% in assay [9]; 82.3% in [10]; 95% in assay [11]; 95.4% in assay [12]. Also, the growth is 96.9% in assay [13]; 88.1% in [14]; 88.8% in assay [15]; 93% in assay [16]; 80.9% in assay [17]; 66.1% in [18]. Also, the growth was 89.3% in [19] and 87.4% in assay [20].
With `CC(=O)Nc1ccc(/C=C2\SC(=S)N(/C=C(\C(C)=O)C(N)=O)C2=O)cc1`, the growth in assay [1] was 98.2%; in assay [2] it was 97.4%; in assay [3], 82.4%; in assay [4], 100%; in assay [5] it was 90.3%; in assay [6], 78.5%. The growth in [7] was 88.7%; in [8] it was 87.6%; in assay [9], 78.3%; in assay [10], 93.4%; in assay [11] it was 87.7%; in assay [12] it was 94.2%. In addition, the growth in [13] was 95.5%; in assay [14] it was 68.4%; in assay [15], 97.4%; in assay [16] it was 97.8%; in assay [17], 98.3%; in assay [18], 101%. Moreover, the growth in [19] is 91.1%.
As to `O=c1cc(Cl)nc2ccccn12`, the growth in [1] was 109%; in assay [2], 111%; in assay [3], 109%; in assay [4] it was 103%; in assay [5], 107%; in assay [6] it was 96.7%. Besides, the growth was 105% in [7]; 117% in assay [8]; 103% in assay [9]; 101% in [10]; 110% in assay [11]; 102% in assay [12]. For the same compound, the growth in [13] is 102%; in assay [14], 84%; in assay [15], 105%; in [16], 110%; in assay [17], 96.1%; in [18], 103%. Moreover, the growth in assay [19] was 119%; in [20], 106%.
For `NNC(=O)N/N=C1\C(=O)N(c2nccs2)C(=O)C(=O)C1c1nc2ccccc2s1` (stereo unspecified), the growth was 116% in [1]; 94.1% in assay [2]; 81.8% in [3]; 101% in assay [4]; 80% in assay [5]; 82.6% in assay [6]. The growth is 96.5% in assay [7]; 90.5% in [8]; 96.3% in assay [9]; 112% in [10]; 98.4% in [11]; 84.8% in assay [12]. Besides, the growth was 96% in [13]; 75.5% in [14]; 114% in [15]; 109% in assay [16]; 96.7% in [17]; 98.3% in assay [18].
As for `Cc1ccc(C)c(CCO)c1`, the growth in assay [1] was 112%; in [2] it was 109%; in [3], 95.7%; in assay [4], 101%; in assay [5], 90.6%; in [6], 95.5%. Besides, the growth in assay [7] is 90.7%; in assay [8] it was 103%; in [9], 100%; in assay [10] it was 105%; in [11], 134%; in assay [12], 112%. Besides, the growth in assay [13] is 99.9%; in [14], 93.7%; in assay [15], 99.6%; in assay [16], 107%; in [17] it was 115%; in assay [18], 85.8%. The figures for the growth in assay [19] and in [20] were 119% and 113%, respectively.
Turning to `CC(=O)NC(CCC(=O)c1ccccc1)C(=O)O` (stereo unspecified), the growth in assay [1] was 104%; in [2], 93.6%; in assay [3] it was 90%; in assay [4], 101%; in [5] it was 87.6%; in [6], 80.2%. The growth in [7] was 97%; in assay [8], 97.4%; in assay [9], 100%; in [10], 105%; in [11], 104%; in [12] it was 99.2%. The growth in assay [13] is 98.5%; in assay [14], 98.5%; in [15], 93.8%; in assay [16] it was 108%; in [17], 102%; in assay [18] it was 99.4%. Moreover, the growth in [19] was 103%.

(Values after PubChem BioAssay (NCI).)
